Results from PubChem BioAssay (NCATS).
Results filed as inconclusive are left out. Where a call stands in place of a potency, no number is given. Active and inactive are the calls of the source. Calls follow the shape of the dose curve; as a rule, active = well fitted cell-killing curve with a large enough effect; inconclusive = small, poorly fitted or top-dose-only effect; inactive = flat fitted curve, though single readings scatter.

experiment: OV-KATE Cancer Cell Toxicity qHTS against the NCATS CANVASS Library (AID 1347345); conditions: OV-KATE cells viability, CellTiter-Glo luminescence, 72 h; series mostly up to 38.3 µM
Text: Natural products and their derivatives continue to be wellsprings of nascent therapeutic potential. However, many laboratories have limited resources for biological evaluation, leaving their previously isolated or synthesized compounds largely or completely untested. To address this issue, the Canvass library of natural products was assembled (https://tripod.nih.gov/canvass), in collaboration with academic and industry researchers, for quantitative high-throughput screening (qHTS) across a diverse set of cell-based and biochemical assays. The pure (>85% purity by liquid chromatography/mass spectrometry [LC/MS]) Canvass library of 346 natural products were submitted by 45 academic laboratories and companies around the world. We collected pure natural products to circumvent deconvolution and structure elucidation due to time and resource limitations. The library was formatted into 1536-well plates and evaluated in 50 qHTS (in an 11-pnt concentration series) bioassays with broad scope of disease-relevant mechanisms. The resulting data set from 50 different assays was then systematically analyzed to identify overall trends and specific natural products with interesting biological activities. Reported herein are the results of each individual qHTS and their corresponding assay protocol. National Center for Advancing Translational Sciences (NCATS), Rockville, MD National Institute of Health (NIH), Bethesda, Maryland
Cancer Cell Toxicity protocol for cell lines COV-362, OV-KATE, OV-SAHO, UWB1.289, UWB1.289-WTBRCA1, HEK-293, HPAF-II, Panc-1005, SW1088, or U-118MG. 1. In a 1536 well, white solid bottom tissue culture plates (Corning 7494), corresponding cells (COV-362, OV-KATE, OV-SAHO, UWB1.289, UWB1.289-WTBRCA1, HEK-293, HPAF-II, Panc-1005, SW1088, or U-118MG) were dispensed in each well at a final concentration of 1000 cells / well (6uL volume) using the Multidrop Combi (Thermo Fisher Scientific) dispenser. 2. The plates were incubated for 4 hours at 37 degrees C/5% CO2/95% Rh. 3. Compounds were pin transferred (~23nL volume) via Wako Pin-tool (Wako Automation, Richmond VA) equipped with a 1536 pin head. The assay plates were treated with compounds in an 11-pnt concentration series with a final concentration range of […] to 85uM. 4. Bortezomib was used as a single dose control (0.5mM column 4, rows 1 - 32) at a final concentration of 1.9uM and as a 16pnt titration (1mM; 1:2 dilution; 16-points; n = 2; column 3, rows 1 - 32) with final concentration range of 0.1nM - 3.8uM. 5. The assay plates were incubated for 72 hours at 37 degrees C/5% CO2/95% Rh. 6. 3uL CellTiter-Glo detection reagent was then added to the plates (columns 2 - 48, rows 1 - 32) and incubated at room temperature for additional 15min. 7. Luminescence signal was acquired via the ViewLux plate reader (PerkinElmer) using a clear filter, 2 second exposure and 2x binning settings.
Potency is read from the fitted curve at half-maximal effect.

| Compound | Potency |
| --- | --- |
| C/C=C1/CN2CC[C@]34C(=Nc5ccccc53)[C@@H]2C[C@@H]1[C@H]4C(=O)OC | inactive |
| CCC[C@H]1CC[C@H]2[C@H](C)CCC[C@H]2N1 | inactive |
| CC[N@@+]1([O-])C[C@]2(C)CC[C@@H](O)[C@@]34C5C[C@H]6CC[C@@]5(C(C[C@H]23)C41)[C@H](O)[C@@]6(O)CO (stereo not given in full) | inactive |
| O=C(c1ccccc1O)c1[nH]c(Cl)c(Cl)c1-n1c(C(=O)c2ccccc2O)cc(Cl)c1Cl | 5.94 µM (active) |
| CC(=O)N[C@H]1CCN2CCC[C@H]12 | inactive |
| CN(C)Cc1c[nH]c2ccccc12 | inactive |
| C=C1[C@@H](C)[C@H]2[C@H](Cc3ccccc3)NC(=O)[C@]23OC(=O)/C=C/[C@H](O)CCC[C@@H](C)C/C=C/[C@H]3[C@@H]1O | inactive |
| CCN1C[C@]2(C)CC[C@H](O)[C@]34C1C(C[C@H]23)[C@@]12CC[C@H](CC14)[C@](O)(COC(=O)c1ccc(OC)c(OC)c1)[C@H]2O (stereo not given in full) | inactive |
| C[C@]12CC(O)C3[C@@H](CCC4C[C@@H](O)CC[C@@]43CO)[C@@]1(O)CCC2C1=CC(=O)OC1 (stereo not given in full) | inactive |
| NCCc1ccccc1 | inactive |
| CC=C1CN(C=O)[C@H]2C[C@@H]1[C@@H](C(=O)OC)[C@@]13CCOC21Nc1ccccc13 (stereo not given in full) | inactive |
| CNCCc1ccc(O)cc1 | inactive |
| CC1=CC2CC[C@@H]3[C@@H](C)C[C@H](C)[C@@H](C1)N23 (stereo not given in full) | inactive |
| CNCCc1c[nH]c2ccccc12 | inactive |
| CO[C@@H](/C=C/CC/C=C/C(=O)O)[C@@H](O)[C@H](C)[C@@H](O)/C(C)=C/[C@H](C)C(=O)CCCC1CC(=O)NC(=O)C1 | inactive |
| CC1=CC(=O)C2=C(C)C[C@H](O)[C@@H]3[C@H](OC(=O)[C@@H]3C)[C@@H]12 | inactive |
| CCN1C[C@]2(C)CC[C@@H](O)[C@]34C1[C@H](C[C@H]23)C12CCC(CC14)[C@](O)(CO)[C@H]2O (stereo not given in full) | inactive |
| CCCCC[C@@H]1OC(=O)[C@@H](C)N(C)C(=O)[C@H](CCCCC)OC(=O)C(C)N(C)C(=O)[C@H](CCCCC)OC(=O)[C@@H](C)N(C)C(=O)[C@H](CCCCC)OC(=O)C(C)N(C)C1=O (stereo not given in full) | 8.38 µM (active) |
| CCCC[C@@H]1CC[C@H]2CCCC(CCC)N12 (stereo not given in full) | inactive |
| CC[C@@H]1CN2CC[C@@]3(O)C(=Nc4cccc(OC)c43)[C@@H]2C[C@@H]1/C(=C\OC)C(=O)OC | inactive |
| CN1C(=O)[C@]23CC4C(C)(C)[C@@]5(C[C@@]41CN2CC[C@@]3(C)O)C(=O)Nc1c5ccc2c1OC=CC(C)(C)O2 (stereo not given in full) | inactive |
| COc1ccc(C23Oc4cc(OC)cc(OC)c4[C@](O)([C@H](c4ccccc4)C2C(=O)NCCCCNC(=O)c2ccccc2)[C@@H]3O)cc1 (stereo not given in full) | inactive |
| CO[C@H](c1ccccc1)[C@H]1NC(=O)C(C)NC(=O)C(C[C@@H](C)CO)N(C)C(=O)[C@@H](C(O)c2cn(C(C)(C)C3CO3)c3ccccc23)NC(=O)C(C(C)C=C(C)C)NC(=O)C(CC(C)C)N(C)C(=O)C(C(C)C)NC1=O (stereo not given in full) | inactive |
| c1ccc2c3c([nH]c2c1)CNCC3 | inactive |
| C[C@@H]1CC[C@@H](c2ccoc2)N2C[C@@]3(CC[C@@H]12)CS[C@@]1(CC[C@H]2[C@H](C)CC[C@@H](c4ccoc4)N2[C@@H]1O)C3 | 7.47 µM (active) |
| CO[C@@H](/C=C/CC/C=C/C(=O)O)[C@@H](O)[C@H](C)/C=C(\C)[C@@H](O)[C@H](C)C(=O)CCCC1CC(=O)NC(=O)C1 | inactive |
| CCC(=O)CCCCC[C@@H]1NC(=O)[C@H]2CCCCN2C(=O)[C@H]([C@@H](C)CC)NC(=O)[C@H](Cc2cn(OC)c3ccccc23)NC1=O | 4.72 µM (active) |
| COc1ccc2c3c([nH]c2c1)C(C)=NCC3 | inactive |
| CNCCc1ccccc1 | inactive |
| COC(=O)C1=C2Nc3ccccc3[C@@]23CCN2CC(C(C)=O)C1C[C@H]23 (stereo not given in full) | inactive |
